This passage reports outcome and Potency results from PubChem BioAssay (Tox21).

The nature of assay [1]: qHTS assay to identify small molecule antagonists of the estrogen receptor alpha (ER-alpha) signaling pathway using the BG1 cell line in the presence of 0.1 nM 17-beta-estradiol - cell viability counter screen (AID 1259241). Further: nearly all actives have a fitted effect of over 40% in size. The essentials: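 Cells were plated and left 24 hr, compounds in DMSO were pinned in, 17beta-estradiol was added to 0.1 nM final, and after 22 hr CellTiter-Fluor reagent was added for 30 min before fluorescence was read.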

The target in assay [2] is Estrogen receptor (Homo sapiens) (UniProt P03372). Briefly: qHTS assay to identify small molecule antagonists of the estrogen receptor alpha (ER-alpha) signaling pathway using the BG1 cell line in the presence of 0.1 nM 17-beta-estradiol (AID 1259244). Further: nearly all actives have a fitted effect of over 50% in size. The essentials: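 VM7Luc4E2 cells (endogenous full-length ER-alpha, 4×ERE-luciferase), kept 5 days in phenol red-free, charcoal-stripped FBS medium; 4,000 cells/well. Compounds added with 0.1 nM (final) 17beta-estradiol, 22 hr at 37C; luminescence read with ONE-Glo after 30 min.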

Assay [3] is described as follows: qHTS assay to identify small molecule HDAC inhibitors (AID 1259364). Further: top concentration of the series differs between compounds; nearly all actives have a fitted effect of over 45% in size. The method in brief:
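Wild-type HCT-116 cells, plated overnight at 37 C, exposed to compounds 2 hr at 37 C; luminogenic HDAC-Glo substrate then added 30 min at room temperature. Luminescence reports relative endogenous class I/II HDAC activity.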

Assay [4] in a line: qHTS assay to identify small molecule HDAC inhibitors - cell viability counter screen (AID 1259365). Further: series mostly up to about 92 µM; nearly all actives have a fitted effect of over 50% in size. The method in brief: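 Counter screen in wild-type HCT-116 cells: compounds dissolved in DMSO are pin-transferred onto overnight-plated cells and left 2hr at 37C. ATP-based CellTiter-Glo luminescence then measures viable cells.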
Assay [5] in a line: qHTS assay to identify small molecule agonists of the sonic hedgehog signaling (Shh) pathway - cell viability counter screen (AID 1259366). Further: nearly all actives have a fitted effect of over 50% in size. Further: potency means the concentration at half of the fitted maximal effect. The method in brief:
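Cells are plated at 2,000 per well and left 4hr at 37C, 5% CO2 before compound addition. After 23hr of treatment, CellTiter-Fluor reagent is added for 1hr at 37C and fluorescence is measured.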

A short description of assay [6]: qHTS assay to identify small molecule antagonists of the sonic hedgehog signaling (Shh) pathway - cell viability counter screen (AID 1259367). Further: nearly all actives have a fitted effect of over 55% in size. Further: potency means the concentration at half of the fitted maximal effect. The essentials: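 NIH/3T3-derived Gli1-Luc reporter cells (2,000 per well) rested 4 hr at 37 C, then received DMSO compounds plus conditioned medium. After 23 hr of treatment, CellTiter-Fluor was added for 1 hr at 37C and fluorescence read.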

The nature of assay [7]: qHTS assay to identify small molecule agonists of the sonic hedgehog signaling (Shh) pathway (AID 1259368; calls by dose curve;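 further: NIH/3T3-derived 3T3Gli1-Luc cells carrying a stable Gli1-driven firefly luciferase reporter; series mostly up to about 92 µM; nearly all actives have a fitted effect of over 15% in size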). The method in brief:
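NIH/3T3-derived 3T3Gli1-Luc cells with stably integrated Gli1-driven firefly luciferase, 2,000 cells/well, compounds added after 4 hr. Incubated 24 hr at 37C, 5% CO2; luminescence read after 30 min with luciferase reagent at room temperature.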

Assay [8] is described as follows: qHTS assay to identify small molecule antagonists of the sonic hedgehog signaling (Shh) pathway (AID 1259369; calls by dose curve; further: nearly all actives have a fitted effect of over 45% in size; further: potency means the concentration at half of the fitted maximal effect). The essentials:
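NIH/3T3-derived Gli1-Luc reporter cells plated 4 h, dosed with compound, then stimulated with conditioned medium for 24 h at 37 C. Firefly luciferase luminescence read after 30 min with detection reagent at room temperature.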

Assay [9] has as its target Estrogen receptor beta (Homo sapiens) (UniProt Q92731). As to the kind of experiment: qHTS assay to identify small molecule agonists of the estrogen receptor beta (ER-beta) signaling pathway (AID 1259377; active means well fitted activation curve with a large enough effect in the signal ratio in the repeat runs, not every such curve was filed as active; the % refers to the signal ratio). The essentials:
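Agonist mode cell assay in GripTite HEK293T cells expressing an ER-beta fusion that drives beta-lactamase from an Upstream Activator Sequence; 16 hr compound exposure at 37C, then 2 h LiveBLAzer B/G FRET substrate at room temperature, fluorescence read-out.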

Assay [10] shares this target. As to the kind of experiment: qHTS assay to identify small molecule antagonists of the estrogen receptor beta (ER-beta) signaling pathway (AID 1259378; active means well fitted inhibition curve with a large enough effect in the signal ratio in the repeat runs, not every such curve was filed as active; the % refers to the signal ratio). The method in brief: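 ER-beta-UAS-bla HEK293T (GripTite) cells in 2% charcoal-stripped FBS medium were preincubated 6 hr at 37C, dosed with compound, then stimulated with 1 nM E2 (final) for 16 hr; beta-lactamase reporter read by B/G FRET fluorescence after 2 hr substrate loading.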

Assay [11] can be described thus: qHTS assay to identify small molecule agonists of the androgen receptor (AR) signaling pathway in the presence of an antagonist - cell viability counter screen (AID 1259379).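 Further: MDA-kb2 human breast cancer cells carrying an MMTV luciferase reporter; series mostly up to about 92 µM; nearly all actives have a fitted effect of over 25% in size.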 The essentials: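 MDA-kb2 cells (MMTV-luciferase, AR/GR), 3,000/well, 5 h attachment, then 3.0 µM nilutamide (final) and compounds at 15 concentrations. Viability by CellTiter-Fluor fluorescence after 16 h at 37 °C, 0% CO2, in the reporter wells.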

The nature of assay [12]: qHTS assay to identify small molecule agonists of the estrogen receptor beta (ER-beta) signaling pathway - cell viability counter screen (AID 1259380). Further: nearly all actives have a fitted effect of over 30% in size. The method in brief: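 ER-beta-UAS-bla HEK293T cells in medium with 2% charcoal-stripped FBS, pre-incubated 6 hr, then treated 16 hr at 37C. Cytotoxicity read in the same wells by CellTiter-Glo luminescence after 30 min at room temperature.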

Assay [13] can be described thus: qHTS assay to identify small molecule antagonists of the estrogen receptor beta (ER-beta) signaling pathway - cell viability counter screen (AID 1259382). Further: series mostly up to about 92 µM; nearly all actives have a fitted effect of over 55% in size. The method in brief: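 ER-beta-UAS-bla HEK293T cells in 2% charcoal-stripped FBS medium, treated with compound plus 1 nM 17-beta-estradiol for 16 h at 37C. Viability read by CellTiter-Glo luminescence after 30 min at room temperature in the same wells.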

For assay [14], the target named is Thyrotropin receptor (Homo sapiens) (UniProt P16473). Briefly: qHTS assay to identify small molecule antagonists of the thyroid stimulating hormone receptor (TSHR) signaling pathway (AID 1259385; calls by dose curve; further: nearly all actives have a fitted effect of over 20% in size). The essentials: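 TSHR-HEK293 cells were plated and held 18 h at 37C/5% CO2, then given compound plus Ro20-1724 and stimulated with TSH at 1.5 ng/mL final. After 30 min at room temperature, cAMP was detected with cAMP-d2/anti-cAMP-cryptate (1 h) by fluorescence.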

The nature of assay [15]: qHTS assay to identify small molecule agonists of the estrogen receptor alpha (ER-alpha) signaling pathway in the presence of an antagonist - cell viability counter screen (AID 1259386).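 Further: series mostly up to about 92 µM; cells exposed to compounds for 22 h at 37 °C before the viability read; nearly all actives have a fitted effect of over 30% in size.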 The method in brief:
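Cell viability in VM7Luc4E2 cells (endogenous full-length ER-alpha) measured by CellTiter-Fluor fluorescence in the same wells as the luciferase screen. Cells pre-cultured 5 days in charcoal-stripped serum, then treated 22 h with compounds at 15 concentrations plus 10.0nM ICI-182,780.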

The nature of assay [16]: qHTS assay to identify small molecule phospholipidosis (PLD) inducers (AID 1259344; active means well fitted curve in the direction sought with a large enough effect; an effect the other way counts as inactive or inconclusive). The essentials:
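HepG2 cells on collagen I, attached 4 h at 37 C, were co-treated with compound and LipidTOX Red dye for 24 h at 37 C, then fixed with paraformaldehyde plus Hoechst 33342 and imaged by high-content microscopy for phospholipid accumulation.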

Assay [17] has as its target Estrogen receptor (Homo sapiens) (UniProt P03372). As to the kind of experiment: qHTS assay to identify small molecule agonists of the estrogen receptor alpha (ER-alpha) signaling pathway in the presence of an antagonist (AID 1259383; calls by dose curve; further: top concentration of the series differs between compounds; nearly all actives have a fitted effect of over 15% in size). The method in brief:
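VM7Luc4E2 cells express endogenous full-length ER-alpha with an ERE-luciferase reporter and were hormone-deprived for 5 days. Compounds at 15 concentrations were added with 10.0nM ICI-182,780 for 22hr at 37C. Luminescence was read with ONE-Glo.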

Assay [18] is described as follows: qHTS assay to identify small molecule agonists or antagonists of the thyroid stimulating hormone receptor (TSHR) signaling pathway - wild type cell line counter screen (AID 1259384; calls by dose curve). The method in brief: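 Wild-type HEK293 cells were plated 18 h at 37 C/5% CO2, pin-dosed with compound plus Ro20-1724 medium, held 30 min at room temperature, then given cAMP-d2 and anti-cAMP-cryptate; fluorescence was read after 1 h. Fifteen concentrations, triplicate.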

Assay [19] in a line: qHTS assay to identify small molecule antagonists of the androgen receptor (AR) signaling pathway using the MDA cell line in the presence of 0.5 nM R1881 - cell viability counter screen (AID 1259242). Further: nearly all actives have a fitted effect of over 45% in size. The essentials: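 MDA-kb2 cells (MMTV-luciferase, AR/GR responsive) were treated with compounds plus 0.5 nM R1881 (final) for 16 hr at 37C, 0% CO2. Viability was then read in the same wells as live-cell protease fluorescence (CellTiter-Fluor, 30 min).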

Values joined by “and” are separate entries in the source; they are usually repeats but may differ in a detail not shown here. Equal values may be shown once. Inconclusive results are not listed. Active and inactive are the calls of the source. Unless noted, the call rests on the fitted dose curve; in most records, active means well fitted curve in the direction sought with a large enough effect in the repeat runs; inconclusive means weak or mixed curves; inactive means no such curve, though single readings can be large; an effect the other way counts as inactive or inconclusive.

Sequence of Estrogen receptor (Homo sapiens) (P03372 whole entry, looked up): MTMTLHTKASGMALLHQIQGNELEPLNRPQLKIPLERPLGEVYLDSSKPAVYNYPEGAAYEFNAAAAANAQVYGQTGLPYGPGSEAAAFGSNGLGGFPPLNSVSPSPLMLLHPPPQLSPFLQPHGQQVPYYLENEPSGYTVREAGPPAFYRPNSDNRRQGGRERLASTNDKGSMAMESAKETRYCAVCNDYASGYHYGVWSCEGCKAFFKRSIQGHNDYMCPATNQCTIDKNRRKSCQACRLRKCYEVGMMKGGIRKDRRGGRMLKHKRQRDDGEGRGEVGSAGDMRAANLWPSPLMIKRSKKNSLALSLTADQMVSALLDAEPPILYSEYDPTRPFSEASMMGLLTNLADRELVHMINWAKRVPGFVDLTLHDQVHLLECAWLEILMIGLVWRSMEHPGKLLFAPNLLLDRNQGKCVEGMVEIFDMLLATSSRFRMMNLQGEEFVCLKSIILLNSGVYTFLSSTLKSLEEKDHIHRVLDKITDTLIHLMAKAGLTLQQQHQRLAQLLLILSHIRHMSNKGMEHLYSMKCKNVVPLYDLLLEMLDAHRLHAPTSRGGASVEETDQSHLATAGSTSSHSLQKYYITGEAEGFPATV
Sequence of Thyrotropin receptor (Homo sapiens) (P16473 whole entry, looked up): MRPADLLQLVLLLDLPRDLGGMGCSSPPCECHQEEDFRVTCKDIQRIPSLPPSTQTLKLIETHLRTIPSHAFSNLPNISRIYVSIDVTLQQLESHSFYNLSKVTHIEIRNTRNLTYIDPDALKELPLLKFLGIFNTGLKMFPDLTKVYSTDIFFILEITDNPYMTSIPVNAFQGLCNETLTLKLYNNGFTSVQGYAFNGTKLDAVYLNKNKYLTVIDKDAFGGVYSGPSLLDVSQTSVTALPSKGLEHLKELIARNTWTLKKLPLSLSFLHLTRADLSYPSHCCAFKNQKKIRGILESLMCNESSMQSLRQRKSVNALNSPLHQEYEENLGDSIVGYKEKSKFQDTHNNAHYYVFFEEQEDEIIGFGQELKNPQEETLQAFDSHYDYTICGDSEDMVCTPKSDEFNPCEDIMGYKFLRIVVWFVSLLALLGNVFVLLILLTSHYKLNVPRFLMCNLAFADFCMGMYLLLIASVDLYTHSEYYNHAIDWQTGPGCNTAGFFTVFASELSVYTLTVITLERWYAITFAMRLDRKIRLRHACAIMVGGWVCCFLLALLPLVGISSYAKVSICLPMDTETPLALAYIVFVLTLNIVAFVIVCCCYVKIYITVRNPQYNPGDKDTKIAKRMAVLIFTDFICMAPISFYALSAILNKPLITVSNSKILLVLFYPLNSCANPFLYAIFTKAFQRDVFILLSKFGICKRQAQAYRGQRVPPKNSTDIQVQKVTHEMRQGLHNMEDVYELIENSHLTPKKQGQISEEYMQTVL
Sequence of Estrogen receptor beta (Homo sapiens) (Q92731 whole entry, looked up, the tested form may be a part): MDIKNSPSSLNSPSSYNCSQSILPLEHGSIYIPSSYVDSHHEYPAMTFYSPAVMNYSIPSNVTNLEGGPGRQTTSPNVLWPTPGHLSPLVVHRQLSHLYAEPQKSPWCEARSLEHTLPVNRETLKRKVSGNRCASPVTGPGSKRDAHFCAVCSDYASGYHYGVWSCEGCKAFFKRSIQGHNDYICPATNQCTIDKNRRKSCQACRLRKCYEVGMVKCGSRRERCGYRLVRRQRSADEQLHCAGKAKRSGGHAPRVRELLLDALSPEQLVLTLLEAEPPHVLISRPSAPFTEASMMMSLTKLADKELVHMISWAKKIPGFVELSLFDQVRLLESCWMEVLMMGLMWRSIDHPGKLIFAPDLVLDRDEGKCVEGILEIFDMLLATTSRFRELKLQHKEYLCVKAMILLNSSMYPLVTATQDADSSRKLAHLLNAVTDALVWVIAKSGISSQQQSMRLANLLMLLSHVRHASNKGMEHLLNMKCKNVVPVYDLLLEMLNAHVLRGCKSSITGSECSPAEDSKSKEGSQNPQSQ

On to `C[C@H](NC(CCc1ccccc1)C(=O)O)C(=O)N1CCC[C@H]1C(=O)O` (stereo partly specified), for which the outcome in [1], in [2], in [4], in assay [7], in assay [9] and in assay [10] was inactive. Besides, the Potency entry in [3], in assay [5], in [6], in assay [8], in assay [11] and in assay [12] was “inactive” throughout. The Potency entry in assay [13], in [14] and in assay [15] was “inactive” in each case.

With `CCC(=O)OC(C)c1ccccc1` (stereo unspecified), the outcome in assay [1], in assay [2], in assay [4], in assay [9] and in assay [10] was inactive. For the same compound, the Potency entry in assay [3], in assay [5], in [6], in assay [8], in assay [11] and in assay [12] was “inactive” throughout. Moreover, the Potency result in assay [13], in assay [14] and in assay [15] was “inactive” each time.

In the case of `c1ccc([C@H]2CN3CCSC3=N2)cc1`, the outcome in [1], in [2], in [4], in assay [9], in [10] and in assay [18] was inactive. Further, the Potency result in assay [16], in assay [5], in assay [6], in [8], in assay [11] and in assay [12] was “inactive” throughout. Further, the Potency result in assay [13], in [17], in [14] and in assay [15] was “inactive” each time.

As for `Nc1c2c(nc3ccccc13)CCCC2O` (stereo unspecified), the result in assay [1], in [2], in assay [4], in assay [7], in assay [9] and in [10] was inactive. The outcome in assay [18] was inactive. The Potency entry in assay [3], in assay [5], in assay [6], in assay [11], in assay [12] and in [13] was “inactive” each time. Besides, the Potency entry in [14] and in assay [15] was “inactive” each time.

Consider `CC(C)(C)c1ccc(O)c(O)c1`, for which the outcome in [1], in assay [4] and in assay [7] was inactive. Further, the Potency entry in assay [16], in assay [3], in assay [11], in assay [12], in [13] and in assay [14] was “inactive” each time. For the same compound, the Potency was 27.3 µM (active) in [5]; 50.2 µM (active) and 24.3 µM (active) in assay [6]; 15.9 µM (active) and 6.86 µM (active) in assay [8].

On to `CCCN(CCC)CCc1cccc2c1CC(=O)N2`, for which the outcome in [1], in assay [4], in assay [7], in assay [9] and in assay [10] was inactive. Further, the Potency entry in assay [5], in assay [6], in assay [8], in [11], in assay [12] and in [13] was “inactive” each time. For the same compound, the Potency result in assay [14] and in [15] was “inactive” each time.

As for `C=C1CC[C@H]2C[C@@H]1C2(C)C`, the result in assay [1], in [2], in assay [4], in [7], in assay [9] and in assay [10] was inactive. The Potency result in [5], in assay [6], in assay [8], in [11], in assay [12] and in assay [13] was “inactive” each time. Further, the Potency entry in assay [17], in assay [14] and in assay [15] was “inactive” each time.

Consider `CC[N+](C)(C)c1cccc(O)c1`, for which the outcome in assay [1], in assay [4], in assay [7], in assay [9], in [10] and in assay [18] was inactive. In addition, the Potency entry in assay [16], in assay [3], in assay [5], in [6], in assay [8] and in assay [11] was “inactive” in each case. Also, the Potency result in [13], in assay [14] and in [15] was “inactive” each time.

`CC(C)c1cc2c(cc1S(=O)(=O)O)[C@@]1(C)CCC[C@@](C)(C(=O)O)[C@@H]1CC2`: the Potency entry in assay [19], in [16], in [3], in [5], in assay [6] and in assay [11] was “inactive” each time. Also, the Potency result in assay [12], in assay [13], in assay [17], in assay [14] and in [15] was “inactive” in each case. Further, the result in assay [2], in [4], in [9], in assay [10] and in assay [18] was inactive.
